Potency data for 21 compounds are collected here from PubChem BioAssay (NCATS).

Molecules are shown by their SMILES. Results filed as inconclusive are left out. Entries that show only a call come without a potency. The source made the active and inactive calls. Calls come from the whole dose curve; as a rule, active = well fitted cell-killing curve with a large enough effect; inconclusive = small, poorly fitted or top-dose-only effect, or effect the other way; inactive = no such curve, though single readings can be large or run the other way.
Potency is the fitted concentration of half-maximal effect.

The assay in a line: qHTS of pediatric cancer cell lines to identify multiple opportunities for drug repurposing: Confirmatory screen for SJ-GBM2 cells (AID 1347116).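 Note: 48 hour compound exposure; nearly all actives have a fitted effect of over 60% in size.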 The settings on record: SJ-GBM2 glioblastoma cells, viability; series mostly up to 45.9 µM. The source says: Drug repurposing or repositioning has been offered as a strategy for drug development in oncology programs. This approach has special potential for childhood cancers and other rare or orphan diseases, where the expected return on new drug development has been a disincentive to pharmaceuticals.
In this project we exploit the poly-pharmacology of drugs to discover new indications via phenotypic screening of a panel of 19 well-characterized cell lines derived from solid tumors seen in children and adolescents. The goal is to identify approved drugs with previously unrecognized anticancer properties that has the potential to reveal new mechanisms and biological processes involved in carcinogenesis or drug resistance. We employed a titration-based paradigm (quantitative high-throughput screening or qHTS), where all compounds were tested at multiple concentrations for their effect on cell viability. Concentration-response curves (CRCs) were derived directly from the primary screen, and both potency and efficacy values were used to identify compounds with robust bioactivity profiles. We screened the NIH Chemical Genomics Center (NCGC) Pharmaceutical Collection (NPC) and Mechanism Interrogation Plate (MIPE) small molecule collections of approved and investigational compounds against these cell lines; and measured metabolically active cells after 48 hours of compound treatment as a proxy for cell viability.
Assay Submitter: Nathalia J. Martinez, National Center for Advancing Translational Sciences, National Institutes of Health, Rockville, MD, USA; email: natalia.martinez@nih.gov
[1] Shen, M et al. Quantitative high-throughput phenotypic screening of pediatric cancer cell lines identifies multiple opportunities for drug repurposing. Oncotarget 2017 Dec 19;9(4):4758-4772. PMID 29435139.
The cells were obtained from University of North Carolina (UNC), Pediatric Preclinical Testing Program (PPT), and Coriell Institute (CI).
qHTS cell viability assay:
Cells were assayed in growth media at a density of 500-1,000 cells/well. Five microliters of cells were dispensed into 1,536-well, white, solid-bottom, TC-treated plates (Greiner Bio One) using a multidrop dispenser and incubated at 37 degrees C, 5% CO2, under a humidified atmosphere for 5 hours. Twenty-three nanoliters of compounds and controls (neutral control DMSO or positive control bortezomib at final concentration of 2.3 µM) were subsequently transferred by Kalypsys pintool. For primary screens, the MIPE collection was tested at 11-point dilutions (final concentrations range from 0.78 nM to 46 µM) and the NPC collection at 8-point dilutions (final concentrations range from 0.59 nM to 46 µM). Compounds tested in follow-up screens were assayed at 11-point dilutions. Cells were incubated for 48 hours, followed by addition of 3 uL of CellTiter-Glo (Promega). After a 15 min incubation at room temperature, samples were analyzed for luminescence intensity using a ViewLux High-throughput CCD imager equipped with clear filters.
A general note: Quantitative high-throughput screening tests each substance at several concentrations.
With `CCCCC(=O)OCC(=O)[C@H]1[C@H](C)C[C@H]2[C@@H]3C[C@H](F)C4=CC(=O)C=C[C@]4(C)[C@@]3(F)[C@@H](O)C[C@@]21C`, the Potency was 20.8 µM (active).
As for `Nc1ccc2cc3ccc(N)cc3nc2c1`, the figure is 5.85 µM (active); as for `C[C@H]1C[C@@H]2[C@H]([C@@H](O)C[C@@]3(C)[C@H]2CC[C@]3(O)C(=O)CO)[C@@]2(C)C=CC(=O)C=C12`, “inactive”.
As for `CCC1=C[C@@H]2CN(C1)Cc1c([nH]c3ccccc13)[C@@](C(=O)OC)(c1cc3c(cc1OC)N(C)[C@H]1[C@@](O)(C(=O)OC)[C@H](OC(C)=O)[C@]4(CC)C=CCN5CC[C@]31[C@@H]54)C2`, the Potency was 0.0522 µM (active).
Next, `C[C@]12CCC(=O)C=C1CC[C@@H]1[C@@H]2[C@@H](O)C[C@@]2(C)[C@H]1CC[C@]2(O)C(=O)COC(=O)CCC(=O)O`: “inactive”.
Consider `CC(C)(C)CC(=O)OCC(=O)[C@@]1(O)CC[C@H]2[C@@H]3CCC4=CC(=O)C=C[C@]4(C)[C@H]3[C@@H](O)C[C@@]21C`, for which the Potency result is “inactive”.
In the case of `CCOC(=O)O[C@]1(C(=O)OCCl)CC[C@H]2[C@@H]3CCC4=CC(=O)C=C[C@]4(C)[C@H]3[C@@H](O)C[C@@]21C`, the Potency entry is “inactive”.
Regarding `CC(C)=CCC/C(C)=C/CC/C(C)=C/C(=O)OCC(=O)[C@@]1(O)CC[C@H]2[C@@H]3CCC4=CC(=O)C=C[C@]4(C)[C@H]3[C@@H](O)C[C@@]21C`, the Potency entry is “inactive”.
Regarding `CN(C)CCN(Cc1ccsc1)c1ccccn1`, the Potency entry is “inactive”.
On to `CCCCC(CC)CNC(=O)CC(C)OC(=O)CCC(=O)O` (stereo unspecified), for which the Potency result is “inactive”.
With `Cc1cc(OCCOCC[N+](C)(C)Cc2ccccc2)ccc1C(C)(C)CC(C)(C)C`, the Potency is 14.7 µM (active).
As for `CC[C@@]1(O)C(=O)OCc2c1cc1n(c2=O)Cc2c-1nc1ccccc1c2/C=N/OC(C)(C)C`, the figure is 0.0928 µM (active).
Next, `CCc1cc2cc(OC)c(OC)cc2c(Cc2ccccc2)n1`: “inactive”; `CO[C@@H]1[C@@H](OC)[C@H](C)[C@@](O)(CC(=O)O)O[C@H]1[C@H](C)[C@H]1O[C@@]2(CC[C@@](C)([C@H]3CC[C@@](C)([C@@H]4O[C@@H]([C@H]5O[C@](C)(O)[C@H](C)C[C@@H]5C)C[C@@H]4OC4C[C@H](OC)[C@@H](OC)[C@H](C)O4)O3)O2)C[C@H](O)[C@H]1C` (stereo partly specified): 7.37 µM (active).
Consider `Cc1ccc(C(=O)Oc2ccc(C(O)CNC(C)(C)C)cc2OC(=O)c2ccc(C)cc2)cc1` (stereo unspecified), for which the Potency entry was “inactive”.
Next, `Nc1c2ccccc2nc2ccccc12`: 3.29 µM (active); `CC(=O)[C@@]1(O)CC[C@H]2[C@@H]3C[C@H](C)C4=CC(=O)CC[C@]4(C)[C@H]3CC[C@@]21C`: 1.17 µM (active); `CCC(=O)O[C@]1(C(=O)COC)[C@@H](C)C[C@H]2[C@@H]3CCC4=CC(=O)C=C[C@]4(C)C3(F)[C@@H](O)C[C@@]21C` (stereo partly specified): “inactive”.
Next, `C[C@H]1C[C@H]2[C@@H]3CCC4=CC(=O)C=C[C@]4(C)[C@H]3C(=O)C[C@]2(C)[C@@]1(O)C(=O)CO`: 4.65 µM (active); `CCC1(c2cnc[nH]2)Cc2ccccc2C1`: “inactive”; `O=c1[nH]sc2cc(Cl)ccc12`: 20.8 µM (active).
